# MITF primary – inhibitors of human MITF | O75030 | AlphaScreen MITF homodimerization, bead proximity signal | inhibition, % at 2.6 µM | 650,000 tested, 0.91% active; in the data active = inhibition above about 50%;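 also: 0% = vehicle wells with protein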
# TEAD-YAP block – TEAD-YAP interaction inhibition; HEK-TIYL cells, TEAD-Gal4/YAP UAS-luciferase luminescence; inhibition, % at 9.12 µM; 640,000 tested, 1.4% active; in the data active = inhibition above about 32%;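 also: 0% = median of test compound wells and 100% = reference inhibitor wells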
# FBW7 activator – human FBW7 E3 ligase activation, primary screen. AID 1259310. 650,000 tested, 0.13% active. normalized activity (activation), % at 26.1 µM. AlphaScreen FBW7–phospho-cyclin E peptide binding, activator screen. Q969H0; in the data active = normalized activity above about 1.9%;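 also: purified mutant Fbw7 with reduced substrate affinity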
# GPR151 ag – human GPR151 activation; PathHunter beta-arrestin GPR151 cells, luminescence; activation, % at 11.2 µM; Q8TDV0; 650,000 tested, 1% active; in the data active = activation above about 4.9%;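 also: 0% = median of compound wells and 100% = cells with positive control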
# The depositor's hits bear a star. In the library only some 3.4% were active in any assay of this set; here they are far more common.
SMILES,MITF primary,TEAD-YAP block,FBW7 activator,GPR151 ag
O=[N+]([O-])c1nn(-c2ccccc2)n(O)c1=NCCc1ccc(Cl)cc1,22,11,0,0
Cc1cc(-c2cccc3[nH]c(C(F)(F)F)nc23)nn1C(=O)c1ccncc1,2,34*,0,-1
CN1CCN(/N=C/c2ccc(O)c(O)c2)CC1,79*,8,0,2
Cc1ccc(N2CC(C(=O)OCC(=O)Nc3ccc4c(c3)CCC4)CC2=O)cc1 (configuration not stated),-9,0,0,1
O=C(Nc1ccccc1)C1CCN(c2ccc(NCCN3CCOCC3)nn2)CC1,18,-14,1,0
CCOC(=O)c1c(NC(=O)CSc2ccccc2)sc(CC)c1-c1ccccc1,70*,-5,0,2
COc1cc(NC(=O)c2cc([N+](=O)[O-])ccc2N2CCN(C)CC2)c2ncccc2c1,3,-9,0,1
O=C(NCCOc1ccccc1)c1cccc(Nc2ccc(-n3ccnc3)cc2)n1,11,61*,0,2
CC(C)C(=O)NC(c1cccc([N+](=O)[O-])c1)c1ccc2cccnc2c1O (configuration not stated),54*,73*,-2,1
CCNC(=O)Cn1nc(C)c([N+](=O)[O-])c1C,-12,-4,0,1
Clc1ccccc1/C=C/c1nc(-c2ccccn2)no1,9,85*,0,-12
COc1ccc(S(=O)(=O)N(C)CC(=O)NCc2ccccn2)cc1Cl,8,-5,0,1
CCn1c(/C=C/c2ccc(OC)cc2)nc2ccccc21,-7,72*,0,-8
CCOC(=O)CNC(=O)CSc1nnc(COc2ccc(C)cc2)n1C,11,8,0,-1
O=c1c2ccccc2ncn1Cc1ccccc1Cn1cnc2ccccc2c1=O,12,6,0,0
CCCOC(=O)C1=C(C)NC2=C(C(=O)CC(c3ccc(OC)cc3)C2)C1c1cc(Br)c(O)c(OCC)c1 (configuration not stated),-2,19,0,2
COc1ccc(CNc2ccnc3c(-c4cncnc4)cnn23)cc1,15,44*,-1,2
COc1ccc2cc(-c3nc4ccccc4[nH]3)c(=Nc3ccc(C(N)=O)cc3)oc2c1,-8,66*,0,-7
O=c1c2c3c(sc2[nH]c(=S)n1-c1ccccc1)CCC3,11,0,2,1
COc1ccccc1CN1CCC(C)CC1,-4,-7,0,0
Cc1ccc(NC(=O)CC2c3ccccc3Oc3ccccc32)nc1,15,52*,0,0
c1ccc(N2CCN(c3nc(Nc4ccc(N5CCOCC5)cc4)c4ncn(-c5ccsc5)c4n3)CC2)nc1,20,38*,0,0
Cc1cccc(N2CCN(C(c3ccncc3)c3nnnn3C(C)(C)C)CC2)c1C (configuration not stated),-7,62*,0,-4
CN1CCN(CC(O)COCC2COc3ccccc3O2)CC1 (configuration not stated),12,-3,0,-1
Cc1cc(SCC(=O)NCc2ccc(F)cc2)nc(=O)[nH]1,-8,2,0,-1
SMILES,MITF primary,TEAD-YAP block,FBW7 activator,GPR151 ag
Cc1ccc(Nc2nc(-c3ccc(O)cc3)cs2)nc1,-16,33*,0,1
COc1ccc(CN2CCC(C(=O)NCC(C)C)CC2)c(OC)c1,17,6,0,-1
Fc1ccc(-c2cnc3ccc(NCCc4ccccn4)nn23)cc1,17,68*,0,0
CCOC(=O)C1CCCN(S(=O)(=O)c2cc(C(=O)Nc3ccc(CC)cc3)ccc2F)C1 (configuration not stated),10,1,1,0
Cc1ccc(C(=O)/C=C/Nc2ccc(F)cc2F)o1,-13,61*,0,-1
CCC(=O)N1N=C(c2ccccc2)CC1Cc1cc2cccc(C)c2[nH]c1=O (configuration not stated),-20,5,0,0
COc1ccc(-c2nc3cnccn3c2NCc2ccco2)cc1CN1CCOCC1,-2,-1,0,0
COc1ccc(C(=O)c2cc([N+](=O)[O-])ccc2N2CCOCC2)cc1,-6,60*,0,1
CCn1c2c(c(=O)[nH]c1=O)C(c1cccs1)C1=C(CCCC1=O)N2 (configuration not stated),10,0,0,1
CC(=O)c1ccc(N2C(=O)c3ccc(Oc4ccc([N+](=O)[O-])cc4[N+](=O)[O-])cc3C2=O)cc1,11,-2,0,4
O=C(Cc1ccc(-n2cccc2)cc1)NCc1ccc(F)cc1,5,60*,0,1
CN(c1ncccc1CNc1cc(Nc2ccc3c(c2)CC(=O)N3)ncc1C(F)(F)F)S(C)(=O)=O,2,35*,0,0
CCNC(=O)c1cc2c(=O)n3ccccc3nc2n(Cc2ccc(C)cc2)c1=N,17,7,1,0
CC[N+]1=C(C)C(C)(C)c2cc(C)ccc21,16,50*,0,0

# Bioassay records from PubChem BioAssay.
